In PubChem BioAssay AID1906 (The Scripps Research Institute Molecular Screening Center, 2009):
Out of some 300,000 compounds screened, about 1,500 (0.5%) were called active. For the sample, actives were picked, then their nearest neighbours and some compounds at random. A number with no mark means an inactive call.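 How the source made its calls: active means inhibition above the mean of all tested compounds plus 3 SD, set per screening campaign (cut at about 17% in these data); inactive means the rest.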

system: cathepsin L1 (Fasciola hepatica); test: Fasciola hepatica cathepsin L1 inhibitors, primary screen, counter-screen for PFM18AAP inhibitor project, biochemical, QFRET, fluorogenic peptide substrate (AID 1906);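 further: 0% = plate median of test compound wells and 100% = 1 µM Z-Phe-Ala-diazomethylketone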; conditions: recombinant F. hepatica cathepsin L1, Z-Leu-Arg-MCA fluorescence; at 5.96 µM; stronger effect = higher value

Row | Structure (SMILES) | inhibition
1 | CCOC(=O)c1ccc(-c2ccc(C(=O)Nc3cccnc3)o2)cc1 | 19% (active)
2 | Cn1cc(S(=O)(=O)Nc2ccc(Cl)cc2Cl)c(=O)n(C)c1=O | -0.98%
3 | O=C(COC(=O)c1cc(S(=O)(=O)N2CCCCC2)ccc1Cl)NCc1ccco1 | -8.1%
4 | C/C(=N\NC(N)=S)c1ccncc1 | 3.21%
5 | CCOC(=O)C(C)n1cnc2scc(-c3ccc(C)c(C)c3)c2c1=O (centres undefined) | 3.75%
6 | CCOc1ccc2nc(/N=C/c3nc(-c4ccccc4)oc3O)sc2c1 | 5.43%
7 | Cc1ccc(-c2nnc(C)c(N3CC(C)OC(C)C3)n2)cc1 (centres undefined) | 1.07%
8 | CC(=O)NN1C(=O)c2ccccc2NC1c1ccccc1 (centres undefined) | 0.11%
9 | CCc1ccccc1NC(=O)CSc1nnc([C@@H](NC(=O)OC(C)(C)C)C(C)CC)o1 (some centres undefined) | 36.5% (active)
10 | O=C(CSc1nc2ccccc2o1)N/N=C/c1ccccc1C(=O)O | -1.26%
11 | CN(C)C(CNC(=O)c1cccc(S(=O)(=O)Nc2ccc(Br)cc2)c1)c1ccco1 (centres undefined) | -0.56%
12 | C#CCOCCOCCOCCNc1nc(N2CCN(C(=O)[C@H](CCCCN)n3cc([C@@H](N)C(C)CC)nn3)CC2)nc(N2CCN(C(=O)[C@H](Cc3ccc(O)cc3)n3cc([C@@H](N)C(C)CC)nn3)CC2)n1 (some centres undefined) | 5.02%
13 | COc1ccc(CNC(=O)C(Cc2ccccc2)n2cccc2)cc1 (centres undefined) | 2.08%
14 | Nc1c(Cl)cc(-c2csc(N3CCCC3c3nc4cc(Cl)c(Cl)cc4n3CCOCCO)n2)cc1Cl (centres undefined) | 1.62%
15 | CCOC(=O)c1sc(NC(=O)CCN2CCOCC2)c(C(=O)OCC)c1C | 4.35%
16 | COC1=C(N2CCOCC2)C(=O)c2ccccc2C1=O | 21.1% (active)
17 | COc1ccc(CCNC(=O)C(=O)NCC2CCCN2S(=O)(=O)c2cccs2)cc1OC (centres undefined) | -2.2%
18 | O=c1c2ccccc2cnn1Cc1n[nH]c(=S)n1-c1ccccc1F | -4.23%
19 | COc1ccc(/C=C/CN2CCN(Cc3ccc(C)cc3)C(CCO)C2)cc1 (centres undefined) | 7.06%
20 | O=C(NCCC1CCCCN1S(=O)(=O)c1cccs1)C(=O)Nc1ccc(F)cc1F (centres undefined) | 2.68%
21 | CCOc1ccc(CN2CCN(Cc3ccc(C)o3)CC2CCO)cc1 (centres undefined) | -3.26%
22 | Cc1cc(=O)[nH]c2nnnn12 | 0.51%

Row | Structure (SMILES) | inhibition
23 | COc1ccc(CNC(=O)COC(=O)/C=C/c2ccc(S(=O)(=O)N3CCOCC3)cc2)cc1 | 0.44%
24 | Cc1ccc(Nc2c(F)c(F)c(F)c(F)c2C(=O)O)c(C)c1 | -4.87%
25 | Nc1c(N(CCO)C(=O)C2CCCCC2)c(=O)[nH]c(=O)n1Cc1ccccc1 | 23.6% (active)
26 | O=C1c2cccnc2C(=O)N1Cc1cccs1 | 0.86%
27 | CCCCC(CC)CNCc1cccn1CCN1CCOCC1 (centres undefined) | -3.94%
28 | CCSc1nc2c(c(=O)[nH]1)C(c1cccnc1)C(C(=O)OC(C)C)=C(C)N2 (centres undefined) | 4.8%
29 | NC(=O)COc1ccccc1C(=O)NC12CC3CC(CC(C3)C1)C2 | -1.07%
30 | CCCc1nnc(SCC(=O)Nc2ccc(C(=O)OCC)cc2)o1 | 22.8% (active)
31 | CCCNC(=O)C(=O)Nc1cc2c3c(c1)CCC(=O)N3CCC2 | 57.1% (active)
32 | C=CCSc1nsc(NC(=O)Nc2cccc(C(C)=O)c2)n1 | 3.26%
33 | CCOC(=O)c1c(-c2ccc(C)cc2)csc1/N=C(\C)C1=C(O)c2ccccc2C1=O | 1.32%
34 | O=C(Cc1ccccc1Cl)N1CCOCC1 | -0.12%
35 | Cc1oc2c(c1C(=O)N1CCOCC1)C(=O)c1ccccc1C2=O | 18.4% (active)
36 | CCOc1cc(N2CCOCC2)c(OCC)cc1NC(=O)c1ccc(C)s1 | -0.83%
37 | Cc1cc(C)c(C#N)c(SCC(=O)Nc2ccccc2)n1 | 39.5% (active)
38 | CN(C)C(CNC(=O)CCCOc1ccccc1)c1ccco1 (centres undefined) | -6.17%
39 | Cc1ccc(NC(=S)Nc2ncccc2C)c(C)c1 | -0.91%
40 | Cc1ncn(C23CC4CC(CC(O)(C4)C2)C3)n1 | 23.6% (active)
41 | CCc1cccc(NC(=O)CCC(=O)O)c1 | -3%
42 | O=C(CN1CCN(S(=O)(=O)c2ccc(Cl)s2)CC1)NCc1ccc(Cl)cc1 | -3.91%
43 | CCOc1cc(C)ccc1OCc1nnc(SCC(=O)Nc2cccc(C(=O)O)c2)n1-c1ccccc1 | -6.39%
44 | O=C(c1ccccc1)N1CCC(CC2CC(c3ccc(Cl)cc3)=NO2)(C(=O)NCC2CCCCC2)CC1 (centres undefined) | -0.13%

Row | Structure (SMILES) | inhibition
45 | CC1CCC(C(C)C)C(=O)/C1=C\c1ccc(NC(=O)CCC(=O)O)cc1 (centres undefined) | 2%
46 | COc1cc(C(=O)N2CCN(C3CCC(C)CC3)CC2)cc(OC)c1OC (centres undefined) | 1.26%
47 | CC(=O)N1C(=O)/C(=C2\SC(=S)N(NC(=O)c3ccc(O)cc3)C2=O)c2ccccc21 | 20.6% (active)
48 | N#Cc1ccccc1NC(=O)c1cccc(COc2ccc(Cl)cc2Cl)c1 | 2.17%
49 | CCn1cc(C(=O)N2CCN(C3CCCCC3)CC2)c2cc(OC)c(OC)cc2c1=O | 20.3% (active)
50 | CCn1cc(C(=O)N2CCN(Cc3ccc4c(c3)OCO4)CC2)c2cc(OC)c(OC)cc2c1=O | 7.48%
51 | CCn1c(SCC(=O)NC2=NCCS2)nnc1C(C)NC(=O)c1ccccc1F (centres undefined) | -7.21%
52 | COc1cccc(NC(=O)CN(C)CC(=O)Nc2ccc3c(c2)CCC3)c1 | 0.04%
53 | Cc1cc(C)cc(NC(=O)COc2coc(CN3CCN(c4ccccc4)CC3)cc2=O)c1 | -0.61%
54 | COC(=O)Nc1ccc(S(=O)(=O)Nc2cc(OC)nc(OC)n2)cc1 | 2.38%
55 | O=C(Cn1nc([N+](=O)[O-])nc1Br)NC1CCCCC1 | 56.3% (active)
56 | C=CCn1c(=S)[nH]c2scc(-c3ccco3)c2c1=O | -1.34%
57 | Cc1ccc2oc(=O)c3cnn(CC(=O)N(Cc4ccco4)C4CCCCC4)c3c2c1 | 42.9% (active)
58 | CC1CN/C(=C\C(=O)c2ccc(Br)cc2)C(=O)N1 (centres undefined) | 0.61%
59 | CCCCC(=O)Nc1nnc(S(=O)(=O)N(C)Cc2ccco2)s1 | -1.17%
60 | Cc1cc([N+](=O)[O-])c(NC2CCCCC2)c([N+](=O)[O-])c1 | 5.19%
61 | CS(=O)(=O)n1nc(-c2ccccc2)nc1NCc1ccco1 | 0.56%
62 | [2H]C(CCOS(N)(=O)=O)c1ccccc1 (centres undefined) | 1.8%
63 | Cc1ccc2cc(C)c(N3CCC(C)CC3)nc2c1 | -2.83%
64 | Cc1ccc(C2C(C#N)C(C#N)N3CCCN23)cc1 (centres undefined) | 1.37%
